Source: PMC11006913

Tests used:
Experiment in all cases: PBM; 200 nM protein, PBS
Conditions in all cases: dsDNA, one strand shown
[1] = target: T1, VENTX (Homo sapiens, UniProt O95231 78-163, R121Q)
T1 sequence: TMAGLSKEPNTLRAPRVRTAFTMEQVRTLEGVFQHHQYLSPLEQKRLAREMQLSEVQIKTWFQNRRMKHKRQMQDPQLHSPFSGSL

[2] = target: HOXA4 (Homo sapiens, UniProt Q00056 201-287, W262R)
[3] = target: HOXA7 (Homo sapiens, UniProt P31268 116-202)
[4] = target: ALX4 (Homo sapiens, UniProt Q9H161 200-286)
[5] = target: PRRX1 (Homo sapiens, UniProt P54821 80-166, F113S)
Chain of PRRX1 (Homo sapiens, UniProt P54821 80-166, F113S) (P54821 80-166 F113S): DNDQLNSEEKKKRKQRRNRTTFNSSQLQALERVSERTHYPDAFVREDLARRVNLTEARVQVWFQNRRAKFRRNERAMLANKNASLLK

[6] = target: HOXB6 (Homo sapiens, UniProt P17509 132-218, K202E)
Chain of HOXB6 (Homo sapiens, UniProt P17509 132-218, K202E) (P17509 132-218 K202E): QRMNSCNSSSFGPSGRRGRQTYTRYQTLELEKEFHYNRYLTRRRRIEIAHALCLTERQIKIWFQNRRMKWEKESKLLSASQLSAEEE

[7] = target: ALX4 (Homo sapiens, UniProt Q9H161 200-286, Q225E)
Chain of ALX4 (Homo sapiens, UniProt Q9H161 200-286, Q225E) (Q9H161 200-286 Q225E): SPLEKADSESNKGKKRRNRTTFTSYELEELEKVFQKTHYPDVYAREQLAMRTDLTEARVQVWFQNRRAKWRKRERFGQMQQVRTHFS

[8] = target: HOXA2 (Homo sapiens, UniProt O43364 129-215, R185T)
Chain of HOXA2 (O43364 129-215 R185T): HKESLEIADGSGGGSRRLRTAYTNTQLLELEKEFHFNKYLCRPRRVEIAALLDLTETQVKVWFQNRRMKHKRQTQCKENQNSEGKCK

[9] = target: ALX1 (Homo sapiens, UniProt Q15699 118-204, L144V)
Chain of ALX1 (Homo sapiens, UniProt Q15699 118-204, L144V) (Q15699 118-204 L144V): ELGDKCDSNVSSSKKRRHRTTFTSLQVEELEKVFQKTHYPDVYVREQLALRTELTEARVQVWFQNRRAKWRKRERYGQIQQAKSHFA

[10] = target: ALX1 (Homo sapiens, UniProt Q15699 118-204, L144R)
Chain of ALX1 (Homo sapiens, UniProt Q15699 118-204, L144R) (Q15699 118-204 L144R): as the sequence (Q15699 118-204 L144V) above, with V27R counted along it

[11] = target: HOXA4 (Homo sapiens, UniProt Q00056 201-287)
Chain of HOXA4 (Homo sapiens, UniProt Q00056 201-287) (Q00056 201-287): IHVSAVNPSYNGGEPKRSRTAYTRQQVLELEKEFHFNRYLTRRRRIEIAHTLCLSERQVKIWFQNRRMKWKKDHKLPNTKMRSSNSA

[12] = target: MSX2 (Homo sapiens, UniProt P35548 130-214)
Chain of MSX2 (P35548 130-214): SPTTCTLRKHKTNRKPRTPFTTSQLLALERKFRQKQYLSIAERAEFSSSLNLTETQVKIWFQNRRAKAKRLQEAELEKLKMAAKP

[13] = target: VAX1 (Homo sapiens, UniProt Q5SQQ9 86-172, T142I)
Chain of VAX1 (Homo sapiens, UniProt Q5SQQ9 86-172, T142I) (Q5SQQ9 86-172 T142I): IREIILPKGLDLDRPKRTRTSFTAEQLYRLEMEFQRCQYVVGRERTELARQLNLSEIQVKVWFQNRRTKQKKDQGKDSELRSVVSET

[14] = target: HOXA7 (Homo sapiens, UniProt P31268 116-202, W177C)
Chain of HOXA7 (Homo sapiens, UniProt P31268 116-202, W177C) (P31268 116-202 W177C): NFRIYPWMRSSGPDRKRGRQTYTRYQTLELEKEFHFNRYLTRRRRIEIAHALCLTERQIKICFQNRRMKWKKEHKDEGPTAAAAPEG

[15] = target: ALX1 (Homo sapiens, UniProt Q15699 118-204)
Chain of ALX1 (Homo sapiens, UniProt Q15699 118-204) (Q15699 118-204): as the sequence (Q15699 118-204 L144V) above, with V27L counted along it

[16] = target: HOXA4 (Homo sapiens, UniProt Q00056 201-287, W262F)
Chain of HOXA4 (Homo sapiens, UniProt Q00056 201-287, W262F) (Q00056 201-287 W262F): as the sequence (Q00056 201-287) above, with W62F counted along it

[17] = target: PRRX1 (Homo sapiens, UniProt P54821 80-166)
Chain of PRRX1 (Homo sapiens, UniProt P54821 80-166) (P54821 80-166): as the sequence (P54821 80-166 F113S) above, with S34F counted along it

[18] = target: VAX1 (Homo sapiens, UniProt Q5SQQ9 86-172, K157R)
Chain of VAX1 (Homo sapiens, UniProt Q5SQQ9 86-172, K157R) (Q5SQQ9 86-172 K157R): as the sequence (Q5SQQ9 86-172 T142I) above, with I57T, K72R counted along it

[19] = target: HOXB6 (Homo sapiens, UniProt P17509 132-218)
Chain of HOXB6 (Homo sapiens, UniProt P17509 132-218) (P17509 132-218): as the sequence (P17509 132-218 K202E) above, with E71K counted along it

[20] = target: NKX2-5 (Homo sapiens, UniProt P52952 125-210)
Chain of NKX2-5 (P52952 125-210): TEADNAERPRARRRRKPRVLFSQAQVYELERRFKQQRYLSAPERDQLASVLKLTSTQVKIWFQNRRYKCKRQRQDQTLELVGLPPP

Chain of HOXA7 (Homo sapiens, UniProt P31268 116-202) (P31268 116-202): as the sequence (P31268 116-202 W177C) above, with C62W counted along it
Chain of HOXA4 (Homo sapiens, UniProt Q00056 201-287, W262R) (Q00056 201-287 W262R): as the sequence (Q00056 201-287) above, with W62R counted along it
Chain of ALX4 (Homo sapiens, UniProt Q9H161 200-286) (Q9H161 200-286): as the sequence (Q9H161 200-286 Q225E) above, with E26Q counted along it

Sequence: TAATTACA
- binding signal [1]: 12.2 upbm affinity estimate (log intensity, higher = more binding, comparable within an allelic series)
- binding signal [2]: 10.8 upbm affinity estimate (log intensity, higher = more binding, comparable within an allelic series)
- binding signal [3]: 12.1 upbm affinity estimate (log intensity, higher = more binding, comparable within an allelic series)
- binding signal [4]: 14.2 upbm affinity estimate (log intensity, higher = more binding, comparable within an allelic series)
- binding signal [5]: 11.6 upbm affinity estimate (log intensity, higher = more binding, comparable within an allelic series)
- binding signal [6]: 10.2 upbm affinity estimate (log intensity, higher = more binding, comparable within an allelic series)
- binding signal [7]: 13.5 upbm affinity estimate (log intensity, higher = more binding, comparable within an allelic series)
- binding signal [8]: 13.9 upbm affinity estimate (log intensity, higher = more binding, comparable within an allelic series)
- binding signal [9]: 11.9 upbm affinity estimate (log intensity, higher = more binding, comparable within an allelic series)
- binding signal [10]: 11.5 upbm affinity estimate (log intensity, higher = more binding, comparable within an allelic series)
- binding signal [11]: 14.2 upbm affinity estimate (log intensity, higher = more binding, comparable within an allelic series)
- binding signal [12]: 14.1 upbm affinity estimate (log intensity, higher = more binding, comparable within an allelic series)
- binding signal [13]: 13.6 upbm affinity estimate (log intensity, higher = more binding, comparable within an allelic series)
- binding signal [14]: 8.98 upbm affinity estimate (log intensity, higher = more binding, comparable within an allelic series)
- binding signal [15]: 12.5 upbm affinity estimate (log intensity, higher = more binding, comparable within an allelic series)
- binding signal [16]: 12.3 upbm affinity estimate (log intensity, higher = more binding, comparable within an allelic series)
- binding signal [17]: 13.5 upbm affinity estimate (log intensity, higher = more binding, comparable within an allelic series)
- binding signal [18]: 13.6 upbm affinity estimate (log intensity, higher = more binding, comparable within an allelic series)
- binding signal [19]: 12.5 upbm affinity estimate (log intensity, higher = more binding, comparable within an allelic series)

Sequence: CTTAATTA
- binding signal [1]: 12.5 upbm affinity estimate (log intensity, higher = more binding, comparable within an allelic series)
- binding signal [2]: 11 upbm affinity estimate (log intensity, higher = more binding, comparable within an allelic series)
- binding signal [3]: 12.1 upbm affinity estimate (log intensity, higher = more binding, comparable within an allelic series)
- binding signal [4]: 14.5 upbm affinity estimate (log intensity, higher = more binding, comparable within an allelic series)
- binding signal [5]: 12 upbm affinity estimate (log intensity, higher = more binding, comparable within an allelic series)
- binding signal [6]: 10.3 upbm affinity estimate (log intensity, higher = more binding, comparable within an allelic series)
- binding signal [7]: 14.3 upbm affinity estimate (log intensity, higher = more binding, comparable within an allelic series)
- binding signal [8]: 13.8 upbm affinity estimate (log intensity, higher = more binding, comparable within an allelic series)
- binding signal [9]: 12.3 upbm affinity estimate (log intensity, higher = more binding, comparable within an allelic series)
- binding signal [10]: 11.9 upbm affinity estimate (log intensity, higher = more binding, comparable within an allelic series)
- binding signal [11]: 14.3 upbm affinity estimate (log intensity, higher = more binding, comparable within an allelic series)
- binding signal [12]: 14 upbm affinity estimate (log intensity, higher = more binding, comparable within an allelic series)
- binding signal [13]: 13.9 upbm affinity estimate (log intensity, higher = more binding, comparable within an allelic series)
- binding signal [14]: 8.96 upbm affinity estimate (log intensity, higher = more binding, comparable within an allelic series)
- binding signal [15]: 12.9 upbm affinity estimate (log intensity, higher = more binding, comparable within an allelic series)
- binding signal [16]: 13 upbm affinity estimate (log intensity, higher = more binding, comparable within an allelic series)
- binding signal [17]: 13.6 upbm affinity estimate (log intensity, higher = more binding, comparable within an allelic series)
- binding signal [18]: 13.8 upbm affinity estimate (log intensity, higher = more binding, comparable within an allelic series)
- binding signal [19]: 12.5 upbm affinity estimate (log intensity, higher = more binding, comparable within an allelic series)

Sequence: AGCCACTC
- binding signal [20]: 11.5 upbm affinity estimate (log intensity, higher = more binding, comparable within an allelic series)

Sequence: AATAATTA
- binding signal [1]: 12 upbm affinity estimate (log intensity, higher = more binding, comparable within an allelic series)
- binding signal [2]: 10.9 upbm affinity estimate (log intensity, higher = more binding, comparable within an allelic series)
- binding signal [3]: 11.9 upbm affinity estimate (log intensity, higher = more binding, comparable within an allelic series)
- binding signal [4]: 14.2 upbm affinity estimate (log intensity, higher = more binding, comparable within an allelic series)
- binding signal [5]: 11.7 upbm affinity estimate (log intensity, higher = more binding, comparable within an allelic series)
- binding signal [6]: 10.2 upbm affinity estimate (log intensity, higher = more binding, comparable within an allelic series)
- binding signal [7]: 13.7 upbm affinity estimate (log intensity, higher = more binding, comparable within an allelic series)
- binding signal [8]: 13.5 upbm affinity estimate (log intensity, higher = more binding, comparable within an allelic series)
- binding signal [9]: 11.9 upbm affinity estimate (log intensity, higher = more binding, comparable within an allelic series)
- binding signal [10]: 11.7 upbm affinity estimate (log intensity, higher = more binding, comparable within an allelic series)
- binding signal [11]: 14.2 upbm affinity estimate (log intensity, higher = more binding, comparable within an allelic series)
- binding signal [12]: 14 upbm affinity estimate (log intensity, higher = more binding, comparable within an allelic series)
- binding signal [13]: 13.4 upbm affinity estimate (log intensity, higher = more binding, comparable within an allelic series)
- binding signal [14]: 9.07 upbm affinity estimate (log intensity, higher = more binding, comparable within an allelic series)
- binding signal [15]: 12.5 upbm affinity estimate (log intensity, higher = more binding, comparable within an allelic series)
- binding signal [16]: 12.2 upbm affinity estimate (log intensity, higher = more binding, comparable within an allelic series)
- binding signal [17]: 13.5 upbm affinity estimate (log intensity, higher = more binding, comparable within an allelic series)
- binding signal [18]: 13.4 upbm affinity estimate (log intensity, higher = more binding, comparable within an allelic series)
- binding signal [19]: 12.3 upbm affinity estimate (log intensity, higher = more binding, comparable within an allelic series)

Sequence: ATTAATGA
- binding signal [1]: 12.2 upbm affinity estimate (log intensity, higher = more binding, comparable within an allelic series)
- binding signal [2]: 10.8 upbm affinity estimate (log intensity, higher = more binding, comparable within an allelic series)
- binding signal [3]: 12 upbm affinity estimate (log intensity, higher = more binding, comparable within an allelic series)
- binding signal [4]: 13.8 upbm affinity estimate (log intensity, higher = more binding, comparable within an allelic series)
- binding signal [5]: 11.2 upbm affinity estimate (log intensity, higher = more binding, comparable within an allelic series)
- binding signal [6]: 10.3 upbm affinity estimate (log intensity, higher = more binding, comparable within an allelic series)
- binding signal [7]: 12.8 upbm affinity estimate (log intensity, higher = more binding, comparable within an allelic series)
- binding signal [8]: 13.3 upbm affinity estimate (log intensity, higher = more binding, comparable within an allelic series)
- binding signal [9]: 11.6 upbm affinity estimate (log intensity, higher = more binding, comparable within an allelic series)
- binding signal [10]: 11.4 upbm affinity estimate (log intensity, higher = more binding, comparable within an allelic series)
- binding signal [11]: 14.2 upbm affinity estimate (log intensity, higher = more binding, comparable within an allelic series)
- binding signal [13]: 13.4 upbm affinity estimate (log intensity, higher = more binding, comparable within an allelic series)
- binding signal [14]: 8.94 upbm affinity estimate (log intensity, higher = more binding, comparable within an allelic series)
- binding signal [15]: 12.2 upbm affinity estimate (log intensity, higher = more binding, comparable within an allelic series)
- binding signal [16]: 12.2 upbm affinity estimate (log intensity, higher = more binding, comparable within an allelic series)
- binding signal [17]: 13.3 upbm affinity estimate (log intensity, higher = more binding, comparable within an allelic series)
- binding signal [18]: 13.3 upbm affinity estimate (log intensity, higher = more binding, comparable within an allelic series)
- binding signal [19]: 12.3 upbm affinity estimate (log intensity, higher = more binding, comparable within an allelic series)
